In PubChem BioAssay AID1159580 (chemical genetic matrix, 2015):
About 2,000 (36%) of roughly 5,500 compounds were called active. Not shown: some 18% with an inconclusive outcome. Cut-off read from the data, not from the text of the source: active = normalized growth mostly below about 0.91 (no sharp cut-off); inconclusive = no clear call, values can overlap the other calls; inactive = mostly above about 0.92. The list shows a part of the results.

Assay: chemical genetic growth profiling, strain panel (AID 1159580);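 note: tested at 20 µM; growth read once vehicle control cultures reached saturation at 30 °C; 1 = growth at the plate median or of vehicle wells; lower values mean less growth of the strain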
Conditions: S. cerevisiae deletion strains, growth OD

Measured: normalized growth

O=S(=O)(c1cc(Cl)ccc1Cl)N1CCc2ccccc2C1
inactive: locus YAR019C, strain CDC15, active compounds read low 0.98 | locus YBL105C, strain PKC1, active compounds read low 0.977 | locus YBR135W, strain CKS1, active compounds read low 0.971 | locus YBR136W, strain MEC1, active compounds read low 0.983 | locus YBR160W, strain CDC28, active compounds read low 0.982 | locus YDL017W, strain CDC7, active compounds read low 0.982 | locus YDL028C, strain MPS1, active compounds read low 0.976 | locus YDL101C, strain DUN1, active compounds read low 0.981 | locus YDL108W, strain KIN28, active compounds read low 0.98 | locus YDL132W, strain cdc53, active compounds read low 0.973 | locus YDL214C, strain PRR2, active compounds read low 1.02 | locus YDR052C, strain DBF4, active compounds read low 0.983 | locus YDR054C, strain cdc34, active compounds read low 0.977 | locus YDR226W, strain ADK1, active compounds read low 0.978 | locus YDR477W, strain SNF1, active compounds read low 1.02 | locus YER123W, strain YCK3, active compounds read low 1 | locus YER133W, strain GLC7, active compounds read low 1.02 | locus YFL009W, strain cdc4, active compounds read low 0.967 | locus YFL029C, strain CAK1, active compounds read low 0.978 | locus YFR003C, strain YPI1, active compounds read low 0.981 | locus YFR019W, strain FAB1, active compounds read low 0.99 | locus YFR028C, strain CDC14, active compounds read low 0.981 | locus YGR040W, strain KSS1, active compounds read low 1.03 | locus YGR052W, strain FMP48, active compounds read low 1.06 | locus YGR092W, strain DBF2, active compounds read low 0.994 | locus YHR030C, strain SLT2, active compounds read low 0.951 | locus YHR079C, strain IRE1, active compounds read low 0.987 | locus YHR082C, strain KSP1, active compounds read low 1.15 | locus YHR205W, strain SCH9, active compounds read low 0.912 | locus YIL147C, strain SLN1, active compounds read low 0.975 | locus YJL095W, strain BCK1, active compounds read low 0.96 | locus YJL128C, strain PBS2, active compounds read low 0.925 | locus YJL157C, strain FAR1, active compounds read low 1.01 | locus YJR016C, strain ILV3, active compounds read low 0.985 | locus YJR066W, strain TOR1 (second series), active compounds read low 1.02 | locus YJR066W, strain TOR1, active compounds read low 1.11 | locus YKL048C, strain ELM1, active compounds read low 1 | locus YKL067W, strain YNK1, active compounds read low 1 | locus YKL101W, strain HSL1, active compounds read low 0.994 | locus YKL193C, strain SDS22, active compounds read low 0.971 | locus YKL203C, strain TOR2, active compounds read low 1.08 | locus YLR113W, strain HOG1, active compounds read low 0.953 | locus YLR133W, strain CKI1, active compounds read low 1 | locus YLR403W, strain SFP1, active compounds read low 0.964 | locus YML070W, strain DAK1, active compounds read low 1.02 | locus YMR001C, strain CDC5, active compounds read low 0.98 | locus YMR205C, strain PFK2 (second series), active compounds read low 0.995 | locus YMR277W, strain FCP1, active compounds read low 0.982 | locus YNL006W, strain LST8, active compounds read low 0.984 | locus YNL020C, strain ARK1, active compounds read low 1.01 | locus YNL161W, strain CBK1, active compounds read low 0.981 | locus YNL183C, strain NPR1, active compounds read low 1.14 | locus YNL207W, strain RIO2, active compounds read low 0.98 | locus YNL222W, strain SSU72, active compounds read low 0.983 | locus YNL307C, strain MCK1 (second series), active compounds read low 0.999 | locus YOL078W, strain AVO1, active compounds read low 0.975 | locus YOL136C, strain PFK27, active compounds read low 1 | locus YOR061W, strain CKA2, active compounds read low 0.99 | locus YOR119C, strain RIO1, active compounds read low 1.08 | locus YOR231W, strain MKK1, active compounds read low 1.06 | locus YOR329C, strain SCD5, active compounds read low 0.985 | locus YPL031C, strain PHO85, active compounds read low 1.01 | locus YPL153C, strain RAD53, active compounds read low 1.01 | locus YPL204W, strain HRR25, active compounds read low 1.02 | locus YPL209C, strain IPL1, active compounds read low 0.979 | locus YPL256C, strain CLN2, active compounds read low 0.987 | locus YPR025C, strain CCL1, active compounds read low 0.977 | locus YPR106W, strain ISR1, active compounds read low 0.986 | locus YPR111W, strain DBF20, active compounds read low 0.978 | strain NNK1, active compounds read low 0.983 | strain TSCII, active compounds read low 0.985
